LMNA splice mod = modulators of lamin A splicing; Potency, µM (highest dose often 46.1 µM), without a hit: at the highest dose ratio change, negative = inhibition, actives largely listed as inhibitors; 200,000 tested, 0.01% active; HeLa LMNA splicing GFP/RFP minigene ratio, 48 h; active = well fitted inhibition curve with a large enough effect in the signal ratio, with a control signal flat, not every such curve was filed as active; inconclusive = small, poorly fitted or top-dose-only effect, or effect the other way, or a change in a side signal; the % refers to the signal ratio
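S3 HeLa cells stably expressing lamin A-EGFP splicing minigene plus DsRed2, 600 cells/well, 48 h compound exposure at 37C. Laser-scanning cytometry; analysed as GFP (500-530 nm)/RFP (575-640 nm) total intensity ratio; 0.5% DMSO vehicle.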
ALDH1A1 inh = blocks purified human ALDH1A1 activity. Purified ALDH1A1, NADH fluorescence, propionaldehyde substrate. Potency, µM (doses to about 75.3 µM), inactives show top-dose activity, negative = inhibition, most hits filed as inhibitors. AID 1030. P00352. 220,000 tested, 7.3% active; active = well fitted inhibition curve with a large enough effect, not every such curve was filed as active; inconclusive = small, poorly fitted or top-dose-only effect, or another doubt; inactive = no such curve, though single readings can be large or run the other way;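 also: plate controls were no enzyme wells and a reference inhibitor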
Target sequence (P00352 whole entry, looked up): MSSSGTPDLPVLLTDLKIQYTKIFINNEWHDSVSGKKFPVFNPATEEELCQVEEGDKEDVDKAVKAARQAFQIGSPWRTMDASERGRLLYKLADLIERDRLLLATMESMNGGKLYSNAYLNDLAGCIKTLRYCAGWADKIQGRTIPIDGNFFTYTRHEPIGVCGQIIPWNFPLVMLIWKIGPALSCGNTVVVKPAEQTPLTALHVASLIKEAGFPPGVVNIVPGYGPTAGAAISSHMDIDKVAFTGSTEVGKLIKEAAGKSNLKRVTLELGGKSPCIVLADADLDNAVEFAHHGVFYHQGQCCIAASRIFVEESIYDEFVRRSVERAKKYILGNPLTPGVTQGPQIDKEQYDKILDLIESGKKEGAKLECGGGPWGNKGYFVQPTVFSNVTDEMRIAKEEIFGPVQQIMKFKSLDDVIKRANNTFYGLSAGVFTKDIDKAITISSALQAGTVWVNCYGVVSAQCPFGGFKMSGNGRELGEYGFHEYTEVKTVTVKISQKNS
KinaseGlo FLuc = Kinase-Glo luciferase inhibition (counter-screen) | AID 1379 | 200,000 tested, 0.28% active | Potency, µM (doses to about 38.3 µM), for inactives: top-dose activity change, negative = inhibition, actives largely listed as inhibitors | Kinase-Glo luciferase, ATP luminescence, 8 min; also: nearly all actives have a fitted effect of over 60% in size
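Kinase-Glo luciferase light output from ATP and luciferin was measured with 10 uM ATP, within the enzyme's linear range. Buffer: 50 mM imidazole pH 7.2, 50 mM KCl, 7 mM MgCl2, 0.01% Tween 20, 0.05% BSA; luminescence read after 8 min at ambient temperature.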
HPGD block = HPGD (human) dehydrogenase inhibition. P15428. 150,000 tested, 4.3% active. purified HPGD, NADH fluorescence kinetic, PGE2 substrate. Potency, µM, for the others: at the top dose activity change, negative = inhibition, actives largely listed as inhibitors. AID 894; active = well fitted inhibition curve with a large enough effect, not every such curve was filed as active; inconclusive = small, poorly fitted or top-dose-only effect, or another doubt; inactive = no such curve, though single readings can be large or run the other way
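20 nM HPGD preincubated 15 min at room temperature with compound in 50 mM Tris-HCl pH 8, 0.01% Tween 20. Started with 1 mM NAD+ and 30 uM prostaglandin E2; NADH fluorescence (360/450 nm) read 5 times over 30-s intervals, last minus first.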
IMPase Li inh = cell-permeable IMPase inhibitors with lithium potentiation; CHO-M1 cells, IP1 TR-FRET (IP-One), carbachol + lithium; Potency, µM (top dose mostly 59.4 µM), for the others: top-dose activity, negative = IMPase inhibition, hits mostly inhibitors; 210,000 tested, 0.35% active; AID 1457;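 also: IP1 builds up when IMPase is blocked and the TR-FRET signal falls; plate controls were basal vehicle for no effect and high inhibitor control for full effect; nearly all actives have a fitted effect of over 50% in size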
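CHO cells stably expressing M1 receptor (2000/well) were cultured 16–30 h, then exposed to compounds with a small lithium addition for 30 min at 37C. IP1 was measured by TR-FRET competition; AC50 from Hill fits.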
Active calls of the source: *; ? = inconclusive; / = no result shown; ! = repeats disagree; [ ] = dose if it differs, or a comment. Compounds with a hit are over-represented: about 9% of the library has one in this group of screens. Unless noted, calls follow the shape of the dose curve; as a rule, active = well fitted curve in the direction sought with a large enough effect; inconclusive = small, poorly fitted or top-dose-only effect, or another doubt; inactive = no such curve, though single readings can be large; an effect the other way counts as inactive or inconclusive. Unless noted, % is scaled to controls: 0 for no effect and ±100 for the full control effect; potency is read from the fitted curve at half-maximal effect.

SMILES	LMNA splice mod	ALDH1A1 inh	KinaseGlo FLuc	HPGD block	IMPase Li inh
COc1cc(OC)cc(-c2nc(-c3ccccc3OC)no2)c1	-2%	-5%	-3%	-13%	?
COc1cc2ccccc2cc1C(=O)N1CCN(c2nc3c(F)cc(F)cc3s2)CC1	-8%[46 µM]	/	/	/	/
O=C(NCc1cccnc1)c1ccccc1-c1nc(-c2ccccc2)no1	/	20µM*	-14%	/	8%
COc1ccccc1/C=N/NC(=O)C(=O)NCc1cccnc1	?	0%	-2%	/	-2%
COc1ccc(N(CC(=O)O)N=O)cc1	/	-2%[13.5 µM]	1%[7.66 µM]	-6%	-1%
COCCNC(=O)c1cccc(Nc2nc(-c3ccccc3)c3cc(Cl)ccc3n2)c1	?	-10%	2%	28µM*	9%
O=C(NCc1ccc2c(c1)OCO2)C1CCN(S(=O)(=O)c2ccc(Br)s2)CC1	-5%	?	-3%	-13%	16%[38.3 µM]
Cc1nc(NCCN2CCOCC2)c2nnn(Cc3ccccc3Cl)c2n1	-14%	16µM*	-5%	-12%	18%[38.3 µM]
COc1cccc(-n2nnc3c(=O)n(CC(=O)NCC4CCCO4)cnc32)c1 (stereo not drawn)	-9%	-7%	2%	16µM*	26%[38.3 µM]
CCn1nnnc1SCC(=O)Nc1ccc(OCc2ccccc2)cc1	-7%	?	-3%	-9%	-1%
Cc1ccc2cc(C#N)c(SCC(=O)NNC(=O)Cc3ccccc3)nc2c1	-12%	4%	0%	-5%	13µM*
Cc1ccc([N+](=O)[O-])c(OCCN2CCCCCC2)c1	?	15µM*	-4%	-12%	6%
Cc1noc(C)c1CSc1nnc(-c2ccccc2)n1N	8%	10µM*	14%	20µM*	-1%[38.3 µM]
COC(=O)c1cc(=O)n(Cc2ccco2)c(=Nc2ccc(F)cc2)s1	/	11µM*	/	/	13%
COc1c2ccoc2nc2c(OC)c(OCC(OC(C)=O)C(C)(C)O)ccc12 (stereo not drawn)	/	?	/	/	-6%
CCN(CC)Cc1cc(C(C)=O)ccc1OCC(C)C	3%	1.1µM*	-1%	-3%	9%[38.3 µM]
COC(=O)c1cc(=O)nc2scc(C)n12	4%	22µM*	3%	-7%	-23%
Cc1cc(C)cc(CSCC(=O)N/N=C/c2ccc(OCC(=O)NCc3ccco3)cc2)c1	4%	5%	1%	-18%	6%[38.3 µM]
S=C1NC2=C(CCCC2)C2(CCCCC2)N1	-9%	0.32µM*	3%	-13%	4%
CCS(=O)(=O)N1CCC(C(=O)N2CCOCC2)CC1	11%	10%	-1%	-14%	4%[38.3 µM]
CCOC(=O)CC(=O)CSc1[nH]c(=O)cc(C)c1C#N	-2%	-1%	-5%	14µM*	-9%[38.3 µM]
Nc1ccn(Cc2ccc(F)cc2)n1	0%[46 µM]	8%	0%	/	3%
CCOC(=O)C(=O)/C(C#N)=C/Nc1ccc(F)cc1	8%	28µM*	3%	-20%	9%[38.3 µM]
Nc1nn2c(C(F)(F)F)cc(=O)[nH]c2c1N=Nc1cccc(F)c1	-15%[46 µM]	-4%	-1%	/	18%
COc1ccccc1NS(=O)(=O)c1cc(NC(=O)c2ccncc2)ccc1N1CCOCC1	-8%	?	-2%	-24%	9%
Cc1ccc(S(=O)(=O)Nc2cccc3cccnc23)cc1	?	?	-6%	-26%	5%[38.3 µM]
CC(C)(C)NC(=S)NNC(=O)c1ccncc1	5%	9%	3%	13µM*	5%
CNC/C(Cl)=N/S(=O)(=O)c1ccc(C)cc1	/	?	0%[7.66 µM]	0%	8%
COc1ccc2nc(NC(=O)c3cc(C)oc3C)sc2c1	7%	-8%	13µM*	?	0%
COc1ccc(-c2ccc(/C=N/N3C(=O)C4C5C=CC(C6CC56)C4C3=O)o2)c([N+](=O)[O-])c1 (stereo not drawn)	-20%	10µM*	-4%	25µM*	21%

Source: PubChem BioAssay
